Measurements reported in PubChem BioAssay.

system: not listed separately; test: small-molecule microarray binders of probe aEGFR, primary screen, biochemical, biotinylated probe, 635/667 nm fluorescence (AID 1097); details: higher = more signal;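 note: probe is a biotinylated anti-EGFR antibody binding compounds printed on slides; score combines fluorescence near 667 nm and signal to noise of each spot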

Structure (SMILES) | composite z-score
C#CCN(Cc1ccccc1Br)[C@H](/C=C/c1ccccc1)[C@@H](O)Cc1ccccc1 | -0.397
COCCOC(=O)N1C(=O)[C@@]2(c3cc(C#CC4=CCCCC4)ccc31)[C@H](c1ccccc1OCCO)N1[C@H](c3ccccc3)[C@H](c3ccccc3)OC(=O)[C@H]1[C@@H]2C(=O)NC[C@H](O)c1ccccc1 | -0.0476
NCCCCCCNC(=O)[C@@H]1C[C@@H]2C(=O)N[C@@H](CCCCN)C(=O)N2[C@@H]1c1ccc(O)cc1 | 0.217
C=CC[C@]1(C(=O)N2CCOCC2)COC(c2ccc(OCCCO)cc2)=N1 | -0.0828
COc1ccc(C(=O)Nc2ccc(CN3C(=O)[C@]4(O[C@H](CC(=O)N5Cc6ccccc6C[C@H]5CO)[C@@H]([Si](C)(C)c5ccc(OC)cc5)[C@@H]4C)c4ccccc43)cc2)cc1 | -0.096
CCCNC(=O)[C@@H]1c2ccccc2C(=O)N(Cc2ccc(OC(F)(F)F)cc2)[C@H]1c1ccc(CO)cc1 | -0.0316

system: Plasmodium falciparum Sir2 (PF13_0152, Sir2A); test: pfSir2 binders on small-molecule microarrays, primary screen, biochemical, small-molecule microarray, 635 nm fluorescence (AID 1098); details: small-molecule microarray binding, fluorescence 635 nm; higher = more signal;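 note: score merges spot fluorescence intensity with its signal-to-noise ratio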

Structure (SMILES) | composite z-score
C=CCC(OC(C)=O)[C@@H]1[C@@H](N(Cc2ccc(-c3ccccc3)cc2)C(=O)c2ccc(-c3ccccc3)cc2)c2cc(OCCCO)ccc2N1C(=O)c1ccc2ccccc2c1 (stereo partly specified) | -0.519
CCOC(=O)C[C@H]1[C@H](OC(=O)c2cc3ccccc3oc2=O)[C@@H](NC(=O)c2ccc3ccccc3n2)c2cc(OCCCO)ccc2N1C(=O)Cc1ccc(OC)cc1 | 0.915
Cc1ccc(S[C@]2(C(=O)NCC(F)(F)F)CC(=O)N(Cc3cc(C(F)(F)F)cc(C(F)(F)F)c3)[C@@H]2c2ccc(CO)cc2)cc1 | 1.13
COC(=O)[C@@]1(Cc2ccc(OC)cc2)[C@H]2c3cc(C(=O)N4CCCC4)n(CCc4c[nH]c5ccc(O)cc45)c3C[C@H]2CN1C(=O)c1ccccc1 | 1.29
NC(=O)[C@@]1(Cc2ccccc2)COC(c2ccc(OCCCO)cc2)=N1 | 0.0491
COCCOC(=O)N1C(=O)[C@@]2(c3cc(C#CCCO)ccc31)[C@H](C(=O)Nc1nc3ccccc3s1)[C@H]1C(=O)O[C@H](c3ccccc3)[C@H](c3ccccc3)N1[C@@H]2c1ccc(O)cc1 | 0.972
COc1ccc([Si](C)(C)[C@@H]2[C@@H](CCO)O[C@]3(C(=O)N(Cc4ccccc4)c4ccc(N5CCOC5=O)cc43)[C@H]2C)cc1 | 1.54
C=C(/C(=C/C[C@H](OC(C)=O)c1ccc(CO)o1)c1cnc2ccccc2c1)C(C)C | 1.1
COC(=O)[C@@]1(Cc2ccccc2)[C@H]2c3cc(C(=O)N4CCCC4)n(CCc4ccccn4)c3C[C@H]2CN1C(=O)c1ccccc1 | 1.04
COCC(=C=CC[C@H](O)c1ccc(OCCO)cc1)CCO | 1.09
CCOC(=O)C1=C[C@@H](C(C)(C)C)N(S(=O)(=O)c2ccc(C)cc2)[C@H]1c1cccc2ccccc12 | 0.462
C=CC[C@@]1(C(=O)NCCCOC)N=C(c2ccc(OCCCO)cc2)O[C@@H]1c1ccccc1 | 1.7
[N-]=[N+]=Nc1ccccc1C[C@]1(C(=O)NCCN2CCOCC2)COC(c2ccc(OCCCO)cc2)=N1 | 1.01
Cc1ccc(F)cc1S(=O)(=O)N[C@@H]1CCN(Cc2ccc(Br)cc2)C1 | 0.0002
OCCCC1=CC(c2ccc(CN3CCCC3)cc2)N(Cc2cc3c(cc2Br)OCO3)CC1 (stereo unspecified) | 0.216
COC(=O)C1=CC(CCCO)=CC(c2ccc(CN3CCCC3)cc2)N(Cc2cccc(OC(F)(F)F)c2)C=C1C(=O)OC (stereo unspecified) | 1.26
CC(CO)N1C(=O)[C@@H]2[C@H]3C(=O)OCC=C[C@H]3OC23C=CCN(Cn2nnc4ccccc42)C(=O)[C@@H]13 (stereo partly specified) | 0.996
CC(C)NC(=O)[C@@]1(c2ccc([N+](=O)[O-])cc2)CC(=O)N(C2CCCCC2)[C@@H]1c1ccc(CO)cc1 | 1.49

Structure (SMILES) | composite z-score
O=C1CS(=O)(=O)C(c2cccc([N+](=O)[O-])c2)N1c1ccccc1 (stereo unspecified) | 0.175
NC(=O)NCC#Cc1ccc2c(c1)[C@]1(C(=O)N2)[C@H](c2ccccc2OCCO)N2[C@H](c3ccccc3)[C@H](c3ccccc3)OC(=O)[C@H]2[C@@H]1C(=O)NC[C@H](O)c1ccccc1 | 0.342
CCCC[C@@H](O)C1=C(COc2ccccc2)C[C@H]2C(=O)N(Cc3ccccc3)C(=O)[C@H]2[C@H]1CO | 0.146
COC(=O)[C@@]1(Cc2ccc(F)cc2)[C@H]2c3cc(C(=O)N(C)C)n(Cc4ccc(OC(F)(F)F)cc4)c3C[C@H]2CN1C(=O)c1ccccc1 | 0.19
COCCOC(=O)N1C(=O)[C@@]2(c3cc(C#CC4=CCCCC4)ccc31)[C@H](c1ccccc1OCCO)N1[C@H](c3ccccc3)[C@H](c3ccccc3)OC(=O)[C@H]1[C@@H]2C(=O)N1CCN(c2ncccn2)CC1 | 0.749
O=C1OCCC=C[C@H]2OC34C=CCN(c5ccc6ccccc6c5)C(=O)[C@H]3N(CCCO)C(=O)[C@@H]4C12 (stereo partly specified) | 0.933
CCCC=C(CCC)[C@@H](NS(=O)(=O)CC12CCC(CC1=O)C2(C)C)c1ccc(C(=O)OC)cc1 (stereo partly specified) | 0.765
CC(C)[Si](C#C[Si](C(C)C)(C(C)C)C(C)C)(O[C@H](c1ccccc1)c1cn(Cc2ccccc2)nn1)C(C)C | 0.144
C[N+](C)(C)CCCC[C@@H]1NC(=O)[C@@H]2C[C@H](C(=O)NCCCCCCN)[C@H](c3cccc(OCCO)c3)N2C1=O | 1.16
COC(=O)[C@@H]1N=C(c2ccc(OCCCO)cc2)O[C@@H]1C | -0.0756
Cc1ccc(N2C(=O)c3ccccc3[C@@H](C(=O)NCCCN(C)C)[C@@H]2c2ccc(CO)cc2)nc1 | 0.451
C#CCN(Cc1ccccc1Br)[C@H](/C=C/c1ccccc1)[C@@H](O)Cc1ccccc1 | -0.699
COCCOC(=O)N1C(=O)[C@@]2(c3cc(C#CC4=CCCCC4)ccc31)[C@H](c1ccccc1OCCO)N1[C@H](c3ccccc3)[C@H](c3ccccc3)OC(=O)[C@H]1[C@@H]2C(=O)NC[C@H](O)c1ccccc1 | 1.53
NCCCCCCNC(=O)[C@@H]1C[C@@H]2C(=O)N[C@@H](CCCCN)C(=O)N2[C@@H]1c1ccc(O)cc1 | 1.32
C=CC[C@]1(C(=O)N2CCOCC2)COC(c2ccc(OCCCO)cc2)=N1 | 1.76
COc1ccc(C(=O)Nc2ccc(CN3C(=O)[C@]4(O[C@H](CC(=O)N5Cc6ccccc6C[C@H]5CO)[C@@H]([Si](C)(C)c5ccc(OC)cc5)[C@@H]4C)c4ccccc43)cc2)cc1 | 1.57
CCCNC(=O)[C@@H]1c2ccccc2C(=O)N(Cc2ccc(OC(F)(F)F)cc2)[C@H]1c1ccc(CO)cc1 | 1.3
